Results as given in PubChem BioAssay AID1159580 (chemical genetic matrix, 2015).
Hit rate of the full screen: of about 5,500 compounds, about 2,000 (36%) were called active. Roughly 18% stayed inconclusive and do not appear here. Rule as the data show it: active = normalized growth mostly below about 0.91 (no sharp cut-off); inconclusive = no clear call, values can overlap the other calls; inactive = mostly above about 0.92. Some of the results follow.

Test: chemical genetic growth profiling, strain panel (AID 1159580);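 also: tested at 20 µM; growth read once vehicle control cultures reached saturation at 30 °C; 1 = growth at the plate median or of vehicle wells; lower values mean less growth of the strain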
Conditions: S. cerevisiae deletion strains, growth OD

Measured: normalized growth

C#CCN[C@H](C)Cc1ccccc1
inactive: locus YAL040C, strain CLN3, stronger effect = lower value 1 | locus YCL061C, strain MRC1 (second series), stronger effect = lower value 0.992 | locus YDR150W, strain NUM1, stronger effect = lower value 0.997 | locus YDR363W, strain ESC2, stronger effect = lower value 1.01 | locus YER002W, strain NOP16, stronger effect = lower value 0.996 | locus YGR078C, strain PAC10, stronger effect = lower value 0.987 | locus YJR075W, strain HOC1, stronger effect = lower value 0.994 | locus YNL128W, strain TEP1, stronger effect = lower value 0.998 | locus YNL153C, strain GIM3, stronger effect = lower value 1 | locus YNL175C, strain NOP13, stronger effect = lower value 0.997 | locus YNL197C, strain WHI3, stronger effect = lower value 0.982 | locus YNL224C, strain SQS1, stronger effect = lower value 0.995 | locus YNL322C, strain KRE1, stronger effect = lower value 0.998 | locus YOR083W, strain WHI5 (second series), stronger effect = lower value 1.03 | locus YPL241C, strain CIN2, stronger effect = lower value 0.999
